A selection: hits, their analogues and other compounds. The true share with any hit is near 21%.
IL1B secr inh – inhibitors of inflammasome signaling (IL-1 beta secretion); THP-1 LPS/ATP IL-1B secretion, AlphaLISA, 16 h; active compounds read low; activity change, % at 57.5 µM; 4.7% of 360,000 active; in the data active = activity change below about -50%; inconclusive = mostly about -30% to -49%
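Secreted IL-1B measured by AlphaLISA bead assay after 16 h compound exposure of THP-1 cells; compounds (final up to 57.5 uM) added 1 h before LPS (250 ng/mL) and ATP (1.25 mM) stimulation; lower signal means less secretion.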
TDP1 cell CPT – growth inhibition of DT40 Tdp1-/-;hTDP1 cells with camptothecin (screen for TDP1 inhibitors); chicken DT40 Tdp1-/-;hTDP1 cells + 20 nM CPT, ATP luminescence, 48 h; Potency, µM (highest dose often 46.2 µM), hits mostly inhibitors; 12% of 420,000 active; also: nearly all actives have a fitted effect of over 55% in size
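Cell growth measured by CellTiter-Glo luminescence after a minimum 48 h, 37 C compound exposure with 20 nM CPT in Tdp1-knockout DT40 cells stably expressing hTDP1, seeded 400/well; qHTS titration format.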
TDP1 cell noCPT – qHTS for Inhibitors of human tyrosyl-DNA phosphodiesterase 1 (TDP1): qHTS in cells in absence of CPT. DT40 Tdp1-/- hTDP1 cells, no CPT, ATP luminescence, 48 h. Potency, µM (top dose mostly 46.2 µM), usual class: inhibitors. 15% of 420,000 active; also: nearly all actives have a fitted effect of over 55% in size
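DT40 Tdp1-/-;hTDP1 cells, no CPT (DMSO vehicle only), 400 cells/well; compounds pin-transferred; ≥48 hr, 37 °C; CellTiter-Glo 30 min RT dark, luminescence read.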
RORgamma inh – blocks mouse ROR gamma transcriptional activity; Drosophila S2 Gal4-RORgamma UAS-luciferase reporter, 20 h; Potency, µM (doses to about 53.6 µM), actives largely listed as inhibitors; 5.4% of 310,000 active; AID 2551; also: nearly all actives have a fitted effect of over 60% in size
Target sequence (P51450 whole entry, looked up, the tested form may be a part): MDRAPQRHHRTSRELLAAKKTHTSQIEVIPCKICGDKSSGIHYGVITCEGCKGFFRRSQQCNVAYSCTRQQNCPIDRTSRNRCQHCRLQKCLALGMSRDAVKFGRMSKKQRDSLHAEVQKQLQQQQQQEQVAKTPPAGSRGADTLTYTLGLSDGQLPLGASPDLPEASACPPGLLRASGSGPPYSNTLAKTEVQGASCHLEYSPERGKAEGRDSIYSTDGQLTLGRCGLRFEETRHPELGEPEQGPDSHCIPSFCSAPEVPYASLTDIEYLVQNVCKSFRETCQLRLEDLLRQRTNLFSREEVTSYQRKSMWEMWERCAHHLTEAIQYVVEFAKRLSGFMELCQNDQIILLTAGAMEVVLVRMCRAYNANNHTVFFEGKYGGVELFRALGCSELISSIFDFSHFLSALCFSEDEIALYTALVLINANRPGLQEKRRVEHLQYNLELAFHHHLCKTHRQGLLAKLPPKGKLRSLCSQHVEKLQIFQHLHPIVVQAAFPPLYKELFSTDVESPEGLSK
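Stably transfected Drosophila Schneider cells are the test system, with ROR gamma fused to Gal4 and luciferase under UAS control; luminescence is read after 20 hr of 700 uM copper sulfate induction at ambient temperature.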
Gal4-VP16 FLuc – inhibits Gal4-VP16 luciferase reporter, ROR gamma counter-screen; Drosophila S2 Gal4-VP16 UAS-luciferase, luminescence, 20 h; 3.5% of 310,000 active; Potency, µM (titrated, usually from 53.6 µM), hits mostly inhibitors;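 also: Gal4-VP16 expression switched on by copper sulfate through the metallothionein promoter; nearly all actives have a fitted effect of over 50% in size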
ELG1 DNA repair – ELG1-dependent DNA repair inhibition. HEK293T ELG1-luciferase reporter, luminescence, 16 h; DNA damage induced by 5-fluorouridine. Potency, µM (doses to about 46.1 µM), hits mostly inhibitors. 2.3% of 330,000 active; also: nearly all actives have a fitted effect of over 55% in size
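Reporter activity after DNA damage by 5-fluorouridine is monitored. Compound-treated cells incubate 16 hr at 37 °C, then ONE-Glo is added for 30 min before luminescence reading.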
Hits are given with their value; – = inactive; ? = inconclusive; · = not tested or not shown; [ ] = another dose, or the depositor's remark. Unless noted, calls follow the shape of the dose curve; as a rule, active = well fitted curve in the direction sought with a large enough effect; inconclusive = small, poorly fitted or top-dose-only effect, or another doubt; inactive = no such curve, though single readings can be large; an effect the other way counts as inactive or inconclusive.

SMILES	IL1B secr inh	TDP1 cell CPT	TDP1 cell noCPT	RORgamma inh	Gal4-VP16 FLuc	ELG1 DNA repair
COc1ccc(CCNC(=O)C2c3ccccc3C(=O)N2Cc2ccccc2)cc1OC (stereo unspecified)	·	–	?	·	·	·
COc1ccc(NC(=O)Cc2ccccc2)cn1	–	–	–	–	–	–
O=C(Nc1nnc(-c2cc(Cl)ccc2Cl)o1)c1ccc2c(c1)OCCO2	·	?	16.4µM	·	·	·
COc1ccc(C(=O)c2cc(OC)c(OC)c(OC)c2)cc1OC	–	4.61µM	2.59µM	·	·	·
Cc1sc2nc(SCC(=O)N3CCCCC3)[nH]c(=O)c2c1C	–	–	–	–	–	–
COc1ccccc1N(C)S(=O)(=O)c1ccc(C(=O)Nc2cccc(Br)c2)cc1	-60	?	16µM	·	·	18µM
CCOC(=O)C1=C(C)NC(=S)N(C(C)=O)C1c1ccc(OC)c(OC)c1 (stereo unspecified)	–	–	–	?	–	–
COc1cccc(CNC(=O)c2ccncc2)c1	–	–	–	–	–	–
CCCC(=O)NC(c1ccccc1Cl)c1ccc2cccnc2c1O (stereo unspecified)	–	3.26µM	5.17µM	2.82µM	4.47µM	?
CC(C)(C)c1ccc(O)c(/C=N\O)c1	–	–	–	11µM	?	?
COC(=O)c1ccc(CSc2nnc(-c3c[nH]c4ccccc34)n2-c2ccccc2)cc1	?	21µM	16µM	?	–	?
CC(=O)Nc1cn(-c2ccccc2)nc1-c1ccccc1	-79	–	–	–	–	–
Cc1nc2cc(NC(=O)CCS(=O)(=O)c3ccccc3)ccc2s1	–	–	–	15.8µM	?	?
Cc1ccc(Cl)cc1NC(=O)C1CCCN(S(=O)(=O)c2c(C)noc2C)C1 (stereo unspecified)	–	?	?	–	–	?
CC(=O)NCCNc1nc(-c2cccc(C#N)c2)nc2ccccc12	·	?	?	–	–	·
CC12COC3(C(=O)Nc4ccc([N+](=O)[O-])cc4)CC1CCC32C (stereo unspecified)	–	–	?	–	–	–
COc1ccc(CCN2C(=O)C=CC2=O)cc1OC	-115.3	0.82µM	1.3µM	·	·	·
COc1ccc(-c2cc(-c3ccccc3O)[nH]n2)cc1OC	–	?	18µM	7.1µM	?	?
CCN(CC)C(=O)[C@H]1CC(CC(=O)NC/C=C(\C)CCC=C(C)C)C(=O)N2CCc3c([nH]c4ccc(OC)cc34)[C@]12C (stereo partly specified)	-77.8	?	?	·	·	?
COc1cc(NS(=O)(=O)c2ccc(N/C=C(\C#N)c3nc4cc(Cl)ccc4o3)cc2)nc(OC)n1	–	9.2µM	15µM	?	–	?
COc1cccc(-c2ccc3ncnc(NCc4cccs4)c3c2)c1	·	?	?	–	–	15µM
CCCn1c(C)nc2c(NCCO)nc(C)nc21	·	·	·	–	–	·
COc1ccc(C(=S)Nc2ccc(C)cc2)cc1	–	–	–	13µM	–	?
CCCCc1nnc(SCc2cc(=O)c3cc(C(=O)OCC)ccc3[nH]2)n1C	·	–	–	·	·	·
Cn1c(SCC(=O)N2CCN(c3ccccc3)CC2)nnc1-c1ccccc1	–	–	–	–	–	?
SMILES	IL1B secr inh	TDP1 cell CPT	TDP1 cell noCPT	RORgamma inh	Gal4-VP16 FLuc	ELG1 DNA repair
COc1cccc(CCOC(=O)c2c(-c3ccsc3)oc3c2C(OC(C)=O)CCC3)c1 (stereo unspecified)	–	?	?	·	·	·
O=C(NCC1CCCO1)c1ccc([N+](=O)[O-])s1 (stereo unspecified)	–	13µM	25.9µM	–	–	–
Cc1cccc(C(=O)N2CCC(C)(C(=O)NS(=O)(=O)C3CC3)C2)c1C (stereo unspecified)	–	–	–	·	·	·
O=C(NCc1ccco1)C1CCN(C(=O)N2CCOc3ccc(Cl)cc32)CC1	·	–	?	·	·	·
CCOC(=O)c1cc(CC)sc1/N=C/C1=C(O)CCCC1=O	–	–	–	–	–	–
CCCCn1c(N)c(N(CCC(C)C)C(=O)COC(=O)c2ccc3ccccc3c2)c(=O)[nH]c1=O	–	?	?	·	·	–
COc1cc(CNC(C)(C)CO)cc(Br)c1OCc1ccc(Cl)cc1	-114	?	?	–	–	–
COc1ccc(CNC(=O)[C@@H]2CC=C[C@@H]3CCN(Cc4ccc(OC)c(OC)c4)C(=O)[C@@H]32)cc1	·	–	–	·	·	·
CCCC(=O)NC(=S)Nc1ccccc1C(F)(F)F	–	–	–	7.9µM	?	·
CC(C)C[C@H](NC(=O)c1nc[nH]c1C(=O)NC1CCN(C(=O)OC(C)(C)C)CC1)C(=O)OC(C)(C)C	–	?	18µM	3.2µM	7.1µM	–
O=C(O)CCn1c(C2CCCCC2)nc2ccccc21	–	–	–	–	–	–
Cc1ccc(-n2c(=O)cc(NCc3cccnc3)[nH]c2=O)cc1	–	–	–	–	–	–
O=C(CS(=O)(=O)c1cccc2nsnc12)Nc1cc(F)ccc1F	·	–	–	·	·	·
O=C(NCc1nc2ccccc2[nH]1)c1cccc(Cl)c1	·	–	–	·	·	·
C=CCn1c(CNc2ccc(C)cc2)nnc1SCC(=O)N/N=C/c1ccc(O)cc1O	–	18µM	?	–	–	?
O=c1c(-c2ccccc2)nc2ccccc2n1C(c1ccccc1)c1nc2ccccc2[nH]1 (stereo unspecified)	-53.5	–	–	·	·	·
OC[C@@H]1CN(Cc2cccnc2)C[C@H](n2cnc3c(N4CCCC4)ncnc32)O1	–	–	–	·	·	·
Cc1ccc(CS(=O)(=O)Cc2ccc(C(=O)NCc3cccs3)o2)cc1	–	18.4µM	–	–	–	?
Cc1ccc(C2Nc3cc(C)c(C)cc3-n3c(-c4ccccc4)c4c(=O)n(C)c(=O)n(C)c4c32)o1 (stereo unspecified)	·	7.3µM	9.2µM	·	·	·
C[C@@H]1CCCCO[C@H](CN(C)C(=O)Cc2ccccc2)[C@@H](C)CN([C@H](C)CO)C(=O)c2cc(N(C)C)ccc2O1	–	–	–	·	·	·
CC1(c2nnnn2-c2ccc3c(c2)OCCO3)CCC(=O)N1Cc1cccc(C(F)(F)F)c1 (stereo unspecified)	–	?	?	·	·	·
CNC(=O)c1ccc2c(c1)N=C(C)c1cc(C)ccc1S2	·	3.7µM	4.6µM	·	·	·
COc1ccc2cc(CNCc3ccccc3C(F)(F)F)c(N3CCCC(CO)C3)nc2c1 (stereo unspecified)	·	–[9.04 µM]	–	·	·	·

From PubChem BioAssay
